# Measurements reported in PMC5540273 (PLoS ONE, 2017).
# Like-named read-outs stand apart in the source and are kept apart here.
# Legend:
# Conditions in all cases: n = 1
# EPHA4 = system: EPHA4
# EPHA5 = system: EPHA5
# EPHA6 = system: EPHA6
# EPHA7 = system: EPHA7
# EPHA8 = system: EPHA8
# EPHB1 = system: EPHB1
# EPHB2 = system: EPHB2
# EPHB3 = system: EPHB3
# EPHB4 = system: EPHB4
# EPHB6 = system: EPHB6
# ERBB2 = system: ERBB2
# ERBB3 = system: ERBB3
# ERBB4 = system: ERBB4
# ERK1 = system: T1, ERK1
# T1 construct: gene MAPK3
# ERK2 = system: T2, ERK2
# T2 construct: gene MAPK1
# ERK3 = system: T3, ERK3
# T3 construct: gene MAPK6
# ERK4 = system: T4, ERK4
# T4 construct: gene MAPK4
# ERK5 = system: T5, ERK5
# T5 construct: gene MAPK7
# ERK8 = system: T6, ERK8
# T6 construct: gene MAPK15
# ERN1 = system: ERN1
# [1] = concentration: 1 μM, replicates: in singlicate
# 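Further: KINOMEscan kinase panel screen.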
smiles,measurement,setting,value
O=C(Nc1n[nH]c2nc(-c3nccs3)c(Br)cc12)C1CC1 [SB-742251],%Inh,EPHA4; [1],24%
same,%Inh,EPHA5; [1],1%
same,%Inh,EPHA6; [1],32%
same,%Inh,EPHA7; [1],18%
same,%Inh,EPHA8; [1],35%
same,%Inh,EPHB1; [1],0%
same,%Inh,EPHB2; [1],15%
same,%Inh,EPHB3; [1],29%
same,%Inh,EPHB4; [1],17%
same,%Inh,EPHB6; [1],59%
same,%Inh,ERBB2; [1],2%
same,%Inh,ERBB3; [1],19%
same,%Inh,ERBB4; [1],0%
same,%Inh,ERK1; [1],0%
same,%Inh,ERK2; [1],11%
same,%Inh,ERK3; [1],14%
same,%Inh,ERK4; [1],16%
same,%Inh,ERK5; [1],0%
same,%Inh,ERK8; [1],84%
same,%Inh,ERN1; [1],0%
Cl.c1ccc(-c2n[nH]cc2-c2ccnc(-c3ccc(CN4CCOCC4)cc3)c2)nc1 [GW776245],%Inh,EPHA4; [1],16%
same,%Inh,EPHA5; [1],11%
same,%Inh,EPHA6; [1],5%
same,%Inh,EPHA7; [1],15%
same,%Inh,EPHA8; [1],19%
same,%Inh,EPHB1; [1],10%
same,%Inh,EPHB2; [1],30%
same,%Inh,EPHB3; [1],13%
same,%Inh,EPHB4; [1],17%
same,%Inh,EPHB6; [1],0%
same,%Inh,ERBB2; [1],3%
same,%Inh,ERBB3; [1],52%
same,%Inh,ERBB4; [1],2%
same,%Inh,ERK1; [1],0%
same,%Inh,ERK2; [1],12%
same,%Inh,ERK3; [1],0%
same,%Inh,ERK4; [1],0%
same,%Inh,ERK5; [1],9%
same,%Inh,ERK8; [1],0%
same,%Inh,ERN1; [1],0%
Cc1ccc(NC(=O)Nc2cccc(C(F)(F)F)c2)cc1 [GSK955403],%Inh,EPHA4; 1 µM,6%
same,%Inh,EPHA5; 1 µM,0%
same,%Inh,EPHA6; 1 µM,0%
same,%Inh,EPHA7; 1 µM,2%
same,%Inh,EPHA8; 1 µM,3%
same,%Inh,EPHB1; 1 µM,5%
same,%Inh,EPHB2; 1 µM,3%
same,%Inh,EPHB3; 1 µM,0%
same,%Inh,EPHB4; 1 µM,0%
same,%Inh,EPHB6; 1 µM,21%
same,%Inh,ERBB2; 1 µM,0%
same,%Inh,ERBB3; 1 µM,17%
same,%Inh,ERBB4; 1 µM,0%
same,%Inh,ERK1; 1 µM,0%
same,%Inh,ERK2; 1 µM,0%
same,%Inh,ERK3; 1 µM,0%
same,%Inh,ERK4; 1 µM,0%
same,%Inh,ERK5; 1 µM,5%
same,%Inh,ERK8; 1 µM,0%
same,%Inh,ERN1; 1 µM,0%
Fc1cc(Cl)ccc1Nc1ccnc2cc(I)ccc12 [GW551191],%Inh,EPHA4; [1],13%
same,%Inh,EPHA5; [1],0%
same,%Inh,EPHA6; [1],34%
same,%Inh,EPHA7; [1],6%
same,%Inh,EPHA8; [1],44%
same,%Inh,EPHB1; [1],32%
same,%Inh,EPHB2; [1],25%
same,%Inh,EPHB3; [1],17%
same,%Inh,EPHB4; [1],15%
same,%Inh,EPHB6; [1],53%
same,%Inh,ERBB2; [1],32%
same,%Inh,ERBB3; [1],31%
same,%Inh,ERBB4; [1],30%
same,%Inh,ERK1; [1],0%
same,%Inh,ERK2; [1],0%
same,%Inh,ERK3; [1],5%
same,%Inh,ERK4; [1],24%
same,%Inh,ERK5; [1],0%
same,%Inh,ERK8; [1],0%
same,%Inh,ERN1; [1],2%
COc1cc(Nc2nccc(N3CCC(NC(=O)Nc4cc(C)ccc4C)C3)n2)cc(OC)c1OC (centres unmarked) [GSK1379762],%Inh,EPHA4; [1],26%
same,%Inh,EPHA5; [1],0%
same,%Inh,EPHA6; [1],18%
same,%Inh,EPHA7; [1],25%
same,%Inh,EPHA8; [1],33%
same,%Inh,EPHB1; [1],12%
same,%Inh,EPHB2; [1],0%
same,%Inh,EPHB3; [1],16%
same,%Inh,EPHB4; [1],4%
same,%Inh,EPHB6; [1],89%
same,%Inh,ERBB2; [1],11%
same,%Inh,ERBB3; [1],0%
same,%Inh,ERBB4; [1],0%
same,%Inh,ERK1; [1],9%
same,%Inh,ERK2; [1],0%
same,%Inh,ERK3; [1],5%
same,%Inh,ERK4; [1],4%
same,%Inh,ERK5; [1],0%
same,%Inh,ERK8; [1],41%
same,%Inh,ERN1; [1],15%
COc1ccc(CNC(=O)NC2CCN(c3ccnc(Nc4cc(OC)c(OC)c(OC)c4)n3)C2)cc1 (centres unmarked) [GSK1379748],%Inh,EPHA4; [1],3%
same,%Inh,EPHA5; [1],0%
same,%Inh,EPHA6; [1],0%
same,%Inh,EPHA7; [1],0%
same,%Inh,EPHA8; [1],8%
same,%Inh,EPHB1; [1],20%
same,%Inh,EPHB2; [1],0%
same,%Inh,EPHB3; [1],0%
same,%Inh,EPHB4; [1],0%
same,%Inh,EPHB6; [1],91.8%
same,%Inh,ERBB2; [1],0%
same,%Inh,ERBB3; [1],27%
same,%Inh,ERBB4; [1],9%
same,%Inh,ERK1; [1],0%
same,%Inh,ERK2; [1],0%
same,%Inh,ERK3; [1],0%
same,%Inh,ERK4; [1],0%
same,%Inh,ERK5; [1],0%
same,%Inh,ERK8; [1],0%
same,%Inh,ERN1; [1],0%
CC1=C(C(=O)Nc2cc3cn[nH]c3cc2F)C(c2ccc(C(F)(F)F)cc2)CC(=O)N1 (centres unmarked) [GSK429286],%Inh,EPHA4; [1],4%
same,%Inh,EPHA5; [1],0%
same,%Inh,EPHA6; [1],12%
same,%Inh,EPHA7; [1],11%
same,%Inh,EPHA8; [1],23%
same,%Inh,EPHB1; [1],3%
same,%Inh,EPHB2; [1],10%
same,%Inh,EPHB3; [1],21%
same,%Inh,EPHB4; [1],10%
same,%Inh,EPHB6; [1],17%
same,%Inh,ERBB2; [1],9%
same,%Inh,ERBB3; [1],0%
same,%Inh,ERBB4; [1],63%
same,%Inh,ERK1; [1],8%
same,%Inh,ERK2; [1],0%
same,%Inh,ERK3; [1],14%
same,%Inh,ERK4; [1],10%
same,%Inh,ERK5; [1],0%
same,%Inh,ERK8; [1],0%
same,%Inh,ERN1; [1],2%
Cc1cc(NCC(c2ccccc2)c2ccccc2)nc(NCc2ccc(C(F)(F)F)cc2)n1 [GW497681],%Inh,EPHA4; [1],0%
same,%Inh,EPHA5; [1],0%
same,%Inh,EPHA6; [1],0%
same,%Inh,EPHA7; [1],7%
same,%Inh,EPHA8; [1],6%
same,%Inh,EPHB1; [1],0%
same,%Inh,EPHB2; [1],0%
same,%Inh,EPHB3; [1],0%
same,%Inh,EPHB4; [1],7%
same,%Inh,EPHB6; [1],8%
same,%Inh,ERBB2; [1],21%
same,%Inh,ERBB3; [1],1%
same,%Inh,ERBB4; [1],27%
same,%Inh,ERK1; [1],0%
same,%Inh,ERK2; [1],0%
same,%Inh,ERK3; [1],0%
same,%Inh,ERK4; [1],5%
same,%Inh,ERK5; [1],0%
same,%Inh,ERK8; [1],0%
same,%Inh,ERN1; [1],0%
COc1ccccc1-c1ccc2c(NC(=O)C3CC3)n[nH]c2n1 [SB-711239],%Inh,EPHA4; [1],13%
same,%Inh,EPHA5; [1],0%
same,%Inh,EPHA6; [1],9%
same,%Inh,EPHA7; [1],4%
same,%Inh,EPHA8; [1],9%
same,%Inh,EPHB1; [1],0%
same,%Inh,EPHB2; [1],11%
same,%Inh,EPHB3; [1],15%
same,%Inh,EPHB4; [1],14%
same,%Inh,EPHB6; [1],6%
same,%Inh,ERBB2; [1],0%
same,%Inh,ERBB3; [1],22%
same,%Inh,ERBB4; [1],23%
same,%Inh,ERK1; [1],3%
same,%Inh,ERK2; [1],3%
same,%Inh,ERK3; [1],0%
same,%Inh,ERK4; [1],0%
same,%Inh,ERK5; [1],0%
same,%Inh,ERK8; [1],0%
same,%Inh,ERN1; [1],0%
Cc1cccc(-c2nc(C)cc(Nc3ccncc3)n2)n1 [GSK257997],%Inh,EPHA4; [1],2%
same,%Inh,EPHA5; [1],0%
same,%Inh,EPHA6; [1],2%
same,%Inh,EPHA7; [1],7%
same,%Inh,EPHA8; [1],8%
same,%Inh,EPHB1; [1],23%
same,%Inh,EPHB2; [1],0%
same,%Inh,EPHB3; [1],5%
same,%Inh,EPHB4; [1],5%
same,%Inh,EPHB6; [1],0%
same,%Inh,ERBB2; [1],28%
same,%Inh,ERBB3; [1],0%
same,%Inh,ERBB4; [1],30%
same,%Inh,ERK1; [1],0%
same,%Inh,ERK2; [1],0%
same,%Inh,ERK3; [1],19%
same,%Inh,ERK4; [1],100%
same,%Inh,ERK5; [1],0%
same,%Inh,ERK8; [1],0%
same,%Inh,ERN1; [1],4%
